In PubChem BioAssay AID1159580 (chemical genetic matrix, 2015):
Where “and” joins values, the source holds several entries; their conditions need not be identical. Equal entries are not always repeated. Among all 5,500 compounds or so, about 2,000 (36%) were called active. Inconclusive results (about 18%) are left out. Rule as the data show it: active = normalized growth mostly below about 0.91 (no sharp cut-off); inconclusive = no clear call, values can overlap the other calls; inactive = mostly above about 0.92. The list shows a part of the results.

Assay: chemical genetic growth profiling, strain panel (AID 1159580);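 also: tested at 20 µM; growth read once vehicle control cultures reached saturation at 30 °C; 1 = growth at the plate median or of vehicle wells; lower values mean less growth of the strain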
Details: growth OD

Measured: normalized growth

Cn1cnc2c1c(=O)[nH]c(=O)n2C
inactive: S. cerevisiae deletion strains, locus YJR075W, strain HOC1, active compounds read low 1.03 | S. cerevisiae deletion strains, locus YKL009W, strain mrt4, active compounds read low 0.989 | S. cerevisiae deletion strains, locus YKL068W, active compounds read low 1.01 | S. cerevisiae deletion strains, locus YKL085W, strain MDH1 (second series), active compounds read low 1.01 | S. cerevisiae deletion strains, locus YKL085W, strain MDH1, active compounds read low 1.01 | S. cerevisiae deletion strains, locus YKL160W, strain elf1, active compounds read low 0.995 | S. cerevisiae deletion strains, locus YKL190W, strain CNB1, active compounds read low 1.01 | S. cerevisiae deletion strains, locus YKR001C, strain vps1, active compounds read low 1 | S. cerevisiae deletion strains, locus YKR026C, strain gcn3, active compounds read low 0.961 | S. cerevisiae deletion strains, locus YKR091W, strain srl3, active compounds read low 0.964 | S. cerevisiae deletion strains, locus YLL001W, strain dnm1, active compounds read low 0.994 | S. cerevisiae deletion strains, locus YLL026W, active compounds read low 0.996 | S. cerevisiae deletion strains, locus YLL041C, strain sdh2, active compounds read low 1.01 | S. cerevisiae deletion strains, locus YLR027C, strain aat2, active compounds read low 0.987 | S. cerevisiae deletion strains, locus YLR039C, strain RIC1, active compounds read low 1.02 | S. cerevisiae deletion strains, locus YLR058C, strain SHM2, active compounds read low 1.01 | S. cerevisiae deletion strains, locus YLR102C, strain apc9, active compounds read low 1.01 | S. cerevisiae deletion strains, locus YLR113W, strain HOG1, active compounds read low 0.973 | S. cerevisiae deletion strains, locus YLR221C, strain rsa3, active compounds read low 0.976 | S. cerevisiae deletion strains, locus YLR258W, strain gsy2, active compounds read low 1 | S. cerevisiae deletion strains, locus YLR262C, strain YPT6 (second series), active compounds read low 0.978 | S. cerevisiae deletion strains, locus YLR262C, strain YPT6, active compounds read low 1.04 | S. cerevisiae deletion strains, locus YLR268W, strain sec22, active compounds read low 1.04 | S. cerevisiae deletion strains, locus YLR320W, strain mms22, active compounds read low 1 | S. cerevisiae deletion strains, locus YLR330W, strain CHS5, active compounds read low 1.01 | S. cerevisiae deletion strains, locus YLR342W, strain FKS1 (second series), active compounds read low 1.01 | S. cerevisiae deletion strains, locus YLR342W, strain FKS1, active compounds read low 0.978 | S. cerevisiae deletion strains, locus YLR357W, strain rsc2, active compounds read low 1 | S. cerevisiae deletion strains, locus YLR370C, strain arc18, active compounds read low 0.97 | S. cerevisiae deletion strains, locus YLR371W, strain rom2, active compounds read low 1.03 | S. cerevisiae deletion strains, locus YLR384C, strain iki3, active compounds read low 0.994 | S. cerevisiae deletion strains, locus YLR418C, strain cdc73, active compounds read low 0.99 | S. cerevisiae deletion strains, locus YML016C, strain PPZ1, active compounds read low 1.01 | S. cerevisiae deletion strains, locus YML032C, strain rad52, active compounds read low 1.03 | S. cerevisiae deletion strains, locus YML120C, strain ndi1, active compounds read low 0.959 | S. cerevisiae deletion strains, locus YML124C, strain tub3, active compounds read low 1.01 | S. cerevisiae deletion strains, locus YMR058W, strain fet3, active compounds read low 0.97 | S. cerevisiae deletion strains, locus YMR078C, strain ctf18, active compounds read low 1.01 | S. cerevisiae deletion strains, locus YMR125W, strain sto1, active compounds read low 0.978 | S. cerevisiae deletion strains, locus YMR129W, active compounds read low 0.979 | S. cerevisiae deletion strains, locus YMR205C, strain PFK2, active compounds read low 0.979 | S. cerevisiae deletion strains, locus YMR223W, strain ubp8, active compounds read low 1 | S. cerevisiae deletion strains, locus YMR231W, strain pep5, active compounds read low 1 | S. cerevisiae deletion strains, locus YMR263W, strain SAP30, active compounds read low 1.01 and 0.995 | S. cerevisiae deletion strains, locus YMR307W, strain GAS1, active compounds read low 0.981 and 0.999 | S. cerevisiae deletion strains, locus YNL067W, strain RPL9B, active compounds read low 1.02 | S. cerevisiae deletion strains, locus YNL071W, strain lat1, active compounds read low 0.983 | S. cerevisiae deletion strains, locus YNL128W, strain TEP1, active compounds read low 1.02 and 1.01 | S. cerevisiae deletion strains, locus YNL153C, strain GIM3, active compounds read low 1.01 | S. cerevisiae deletion strains, locus YNL175C, strain NOP13, active compounds read low 0.995 | S. cerevisiae deletion strains, locus YNL183C, strain NPR1, active compounds read low 0.948 | S. cerevisiae deletion strains, locus YNL197C, strain WHI3, active compounds read low 1.02 | S. cerevisiae deletion strains, locus YNL209W, strain ssb2, active compounds read low 0.986 | S. cerevisiae deletion strains, locus YNL224C, strain SQS1, active compounds read low 1.01 | S. cerevisiae deletion strains, locus YNL233W, strain BNI4, active compounds read low 1.01 | S. cerevisiae deletion strains, locus YNL248C, strain rpa49, active compounds read low 0.978 | S. cerevisiae deletion strains, locus YNL250W, strain rad50, active compounds read low 1.02 | S. cerevisiae deletion strains, locus YNL271C, strain bni1, active compounds read low 1.01 | S. cerevisiae deletion strains, locus YNL298W, strain CLA4, active compounds read low 1 | S. cerevisiae deletion strains, locus YNL307C, strain MCK1, active compounds read low 1 | S. cerevisiae deletion strains, locus YNL322C, strain KRE1 (second series), active compounds read low 0.953 | S. cerevisiae deletion strains, locus YNL322C, strain KRE1, active compounds read low 1.01 and 1.02 | S. cerevisiae deletion strains, locus YNR049C, strain mso1, active compounds read low 0.993 | S. cerevisiae deletion strains, locus YNR052C, strain pop2, active compounds read low 1.01 | S. cerevisiae deletion strains, locus YOL006C, strain TOP1, active compounds read low 1.06 | S. cerevisiae deletion strains, locus YOL012C, strain htz1 0.781 | S. cerevisiae deletion strains, locus YOL147C, strain pex11, active compounds read low 1.01 | S. cerevisiae deletion strains, locus YOR001W, strain rrp6, active compounds read low 0.986 | S. cerevisiae deletion strains, locus YOR061W, strain CKA2, active compounds read low 1.01 | S. cerevisiae deletion strains, locus YOR069W, strain VPS5, active compounds read low 1.01 | S. cerevisiae deletion strains, locus YOR070C, strain gyp1, active compounds read low 1 | S. cerevisiae deletion strains, locus YOR080W, strain dia2, active compounds read low 0.972 | S. cerevisiae deletion strains, locus YOR083W, strain WHI5 (second series), active compounds read low 1 | S. cerevisiae deletion strains, locus YOR083W, strain WHI5, active compounds read low 0.979 | S. cerevisiae deletion strains, locus YOR106W, strain vam3, active compounds read low 0.977 | S. cerevisiae deletion strains, locus YOR136W, strain idh2, active compounds read low 1.01 | S. cerevisiae deletion strains, locus YOR144C, strain elg1, active compounds read low 1.01 | S. cerevisiae deletion strains, locus YOR184W, strain ser1, active compounds read low 1.01 | S. cerevisiae deletion strains, locus YOR231W, strain MKK1, active compounds read low 0.976 | S. cerevisiae deletion strains, locus YOR265W, strain rbl2, active compounds read low 0.997 | S. cerevisiae deletion strains, locus YOR270C, strain vph1, active compounds read low 0.986 | S. cerevisiae deletion strains, locus YOR290C, strain snf2, active compounds read low 0.994 | S. cerevisiae deletion strains, locus YOR316C, strain cot1, active compounds read low 1.01 | S. cerevisiae deletion strains, locus YPL051W, strain arl3, active compounds read low 1 | S. cerevisiae deletion strains, locus YPL055C, strain LGE1, active compounds read low 1.01 and 1.03 | S. cerevisiae deletion strains, locus YPL078C, strain atp4, active compounds read low 0.979 | S. cerevisiae deletion strains, locus YPL106C, strain sse1, active compounds read low 0.954 | S. cerevisiae deletion strains, locus YPL240C, strain hsp82, active compounds read low 0.989 | S. cerevisiae deletion strains, locus YPL241C, strain CIN2, active compounds read low 1.01 | S. cerevisiae deletion strains, locus YPL256C, strain CLN2, active compounds read low 0.932 | S. cerevisiae deletion strains, locus YPR119W, strain clb2, active compounds read low 1.02 | S. cerevisiae deletion strains, locus YPR141C, strain kar3, active compounds read low 1.01 | S. cerevisiae deletion strains, locus YPR163C, strain tif3, active compounds read low 1.01 | S. cerevisiae deletion strains, locus YPR167C, strain met16, active compounds read low 1.01 | S. cerevisiae deletion strains, strain wtn01, active compounds read low 1.01 | S. cerevisiae strains, strain wild type, active compounds read low 1.01
